Measurements taken from PubChem BioAssay (Tox21).
Results filed as inconclusive are left out. Calls of active or inactive are those of the source. Unless noted, calls come from the whole dose curve; as a rule, active = well fitted curve in the direction sought with a large enough effect in the repeat runs; inconclusive = weak or mixed curves; inactive = no such curve, though single readings can be large; an effect the other way counts as inactive or inconclusive.

Assays:
[1] = A CellTox Green Cytotoxicity Assay to monitor cytotoxicity in HEK293 cells - 16 hour (AID 1224888); conditions: CellTox Green fluorescence; series mostly up to 76.8 µM; note: nearly all actives have a fitted effect of over 35% in size
In short: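 Real-time, in one plate: 600 HEK293 cells/well with dead-cell DNA dye, pinned compound after 5 h, 37 C incubation over 40 h; viable cells give no appreciable fluorescence.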

[2] = qHTS RealTime-Glo MT Cell Viability Assay in HepG2 cells - 0 hour (AID 1224889); conditions: RealTime-Glo luminescence; series mostly up to 76.8 µM; note: nearly all actives have a fitted effect of over 50% in size
In short: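 HepG2 suspension premixed with RealTime-Glo reagents is plated at 600 cells per well and left 5 h at 37 C/5% CO2. Compounds in DMSO then go in, and bioluminescence reflecting viable cell number is recorded over 40 h.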

[3] = A CellTox Green Cytotoxicity Assay to monitor cytotoxicity in HepG2 cells - 8 hour (AID 1224890); conditions: CellTox Green fluorescence; series mostly up to 76.8 µM; note: nearly all actives have a fitted effect of over 45% in size
In short: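 Cytotoxicity was tracked as dead-cell DNA fluorescence in HepG2 cells treated with test compounds at 37 C; each time-point value comes from one kinetic series spanning 0, 8, 16, 24, 32 and 40 h.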

[4] = qHTS assay to identify small molecule antagonists of the estrogen receptor alpha (ER-alpha) signaling pathway using the BG1 cell line in the presence of 0.1 nM 17-beta-estradiol - cell viability counter screen (AID 1259241); conditions: VM7Luc4E2 (BG1) viability, CellTiter-Fluor protease, 22 h, 0.1 nM estradiol agonist added; series mostly up to 92.4 µM; note: nearly all actives have a fitted effect of over 40% in size
In short: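 In this screen, hormone-deprived VM7Luc4E2 cells were seeded at 4,000 per well, dosed with compound and 0.1 nM estradiol final, and incubated 22 hr at 37C and 5% CO2; fluorogenic live-cell protease signal reported viability.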

[5] = qHTS assay to identify small molecule antagonists of the androgen receptor (AR) signaling pathway using the MDA cell line in the presence of 0.5 nM R1881 - cell viability counter screen (AID 1259242); conditions: MDA-kb2 viability, CellTiter-Fluor protease fluorescence, 16 h; series mostly up to 92.4 µM; note: nearly all actives have a fitted effect of over 45% in size
In short: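 Cells seeded at 3,000/well and allowed 5 hr at 37C, 0% CO2 before compound transfer and R1881 (0.5 nM final) addition; 16 hr later, live-cell protease fluorescence indicated cytotoxicity.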

[6] = target: Estrogen receptor (Homo sapiens) (UniProt P03372); experiment: qHTS assay to identify small molecule antagonists of the estrogen receptor alpha (ER-alpha) signaling pathway using the BG1 cell line in the presence of 0.1 nM 17-beta-estradiol (AID 1259244); conditions: VM7Luc4E2 (BG1) ERE-luciferase, antagonist mode, 0.1 nM E2, 22 h; series mostly up to 92.4 µM; note: nearly all actives have a fitted effect of over 50% in size
In short: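 Luciferase signal from VM7Luc4E2 ERE-reporter cells, co-dosed with test compound and 0.1 nM final 17beta-estradiol for 22 h, read with ONE-Glo.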

[7] = qHTS assay to identify small molecule HDAC inhibitors (AID 1259364); conditions: HCT-116 HDAC-Glo I/II luminescence, 2 h; series mostly up to 92.4 µM;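 note: wild-type HCT-116 cells with endogenous class I/II HDAC activity; top concentration of the series differs between compounds; nearly all actives have a fitted effect of over 45% in size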
In short: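 HCT-116 wt cells, 1,500/well, overnight attach. Compounds (DMSO) 2 h, 37 °C. HDAC-Glo I/II, 30 min RT. Luminescence.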

[8] = qHTS assay to identify small molecule HDAC inhibitors - cell viability counter screen (AID 1259365); conditions: HCT-116 viability, CellTiter-Glo ATP luminescence, 2 h; series mostly up to 92.4 µM; note: nearly all actives have a fitted effect of over 50% in size
In short: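 Measured quantity is CellTiter-Glo luminescence from wild-type HCT-116 cells after compound incubation of 2hr at 37C, 5% CO2; reagent developed 30min at room temperature.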

[9] = qHTS assay to identify small molecule agonists of the sonic hedgehog signaling (Shh) pathway - cell viability counter screen (AID 1259366); conditions: NIH/3T3 Gli1-Luc viability, CellTiter-Fluor, 24 h; series mostly up to 92.4 µM; note: nearly all actives have a fitted effect of over 50% in size
In short: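 In quantitative high-throughput format, 3T3 Gli1-Luc cells were exposed to compounds for 24hr and multiplexed for viability using CellTiter-Fluor, incubated 1hr at 37C before the fluorescence read.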

[10] = qHTS assay to identify small molecule antagonists of the sonic hedgehog signaling (Shh) pathway - cell viability counter screen (AID 1259367); conditions: NIH/3T3 Gli1-Luc viability, CellTiter-Fluor, 24 h; series mostly up to 92.4 µM; note: nearly all actives have a fitted effect of over 55% in size
In short: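 Conditioned medium drove Shh signaling in 3T3 Gli1-Luc cells exposed to compounds at 37C and 5% CO2. Viability was determined from CellTiter-Fluor fluorescence, with reagent incubated 1 hr after 23 hr of treatment.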

[11] = qHTS assay to identify small molecule agonists of the sonic hedgehog signaling (Shh) pathway (AID 1259368; calls by dose curve;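 note: NIH/3T3-derived 3T3Gli1-Luc cells carrying a stable Gli1-driven firefly luciferase reporter; nearly all actives have a fitted effect of over 15% in size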); conditions: NIH/3T3 Gli1-Luc reporter, luciferase, 24 h, stronger effect = higher value; series mostly up to 92.4 µM
In short: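 Following a 24 hr incubation with DMSO-dissolved compounds at 37 C, 5% CO2, Gli1-Luc NIH/3T3-derived cells received luciferase reagent for 30 min at room temperature prior to luminescence measurement.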

[12] = qHTS assay to identify small molecule antagonists of the sonic hedgehog signaling (Shh) pathway (AID 1259369; calls by dose curve; note: nearly all actives have a fitted effect of over 45% in size); conditions: NIH/3T3 Gli1-Luc reporter, Shh antagonist, luminescence 24 h; series mostly up to 92.4 µM
In short: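 Read-out is luminescence from a firefly luciferase gene controlled by the Gli1 response element, in 3T3Gli1-Luc cells pre-incubated 4hr then exposed to compounds and conditioned medium for 24hr.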

[13] = target: Estrogen receptor beta (Homo sapiens) (UniProt Q92731); experiment: qHTS assay to identify small molecule agonists of the estrogen receptor beta (ER-beta) signaling pathway (AID 1259377; active = well fitted activation curve with a large enough effect in the signal ratio in the repeat runs, not every such curve was filed as active; the % refers to the signal ratio); conditions: ER-beta-UAS-bla HEK293T, beta-lactamase FRET ratio, 16 h; series mostly up to 92.4 µM
In short: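 Reporter cells (HEK293T, ER-beta-UAS-bla) receive compounds or DMSO after a 6 hr pre-incubation. They then incubate 16 hr at 37C/5% CO2, and fluorescence from LiveBLAzer B/G substrate is measured after 2 hours at room temperature.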

[14] = target: Estrogen receptor beta (Homo sapiens) (UniProt Q92731); experiment: qHTS assay to identify small molecule antagonists of the estrogen receptor beta (ER-beta) signaling pathway (AID 1259378; active = well fitted inhibition curve with a large enough effect in the signal ratio in the repeat runs, not every such curve was filed as active; the % refers to the signal ratio); conditions: ER-beta-UAS-bla HEK293T, beta-lactamase FRET ratio, 16 h; series mostly up to 92.4 µM
In short: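 ER-beta-UAS-bla HEK293T (GripTite) cells in 2% charcoal-stripped FBS medium were preincubated 6 hr at 37C, dosed with compound, then stimulated with 1 nM E2 (final) for 16 hr; beta-lactamase reporter read by B/G FRET fluorescence after 2 hr substrate loading.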

[15] = qHTS assay to identify small molecule agonists of the androgen receptor (AR) signaling pathway in the presence of an antagonist - cell viability counter screen (AID 1259379); conditions: MDA-kb2 viability, CellTiter-Fluor, 16 h; series mostly up to 92.4 µM;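 note: MDA-kb2 human breast cancer cells carrying an MMTV luciferase reporter; nearly all actives have a fitted effect of over 25% in size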
In short: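 Each compound was tested at 15 concentrations on MDA-kb2 cells in the presence of 3.0uM nilutamide. Viability was measured by CellTiter-Fluor fluorescence after a 16 hr incubation at 37C in a CO2-free atmosphere.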

[16] = qHTS assay to identify small molecule agonists of the estrogen receptor beta (ER-beta) signaling pathway - cell viability counter screen (AID 1259380); conditions: ER-beta-bla HEK293T viability, CellTiter-Glo luminescence, 16 h; series mostly up to 92.4 µM; note: nearly all actives have a fitted effect of over 30% in size
In short: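 Compounds dissolved in DMSO were pin-transferred onto ER-beta-UAS-bla HEK293T cells that had settled 6 hr, and exposure ran 16 hr at 37C. Following the reporter read, CellTiter-Glo luminescence after 30 min at room temperature indicated cytotoxicity.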

[17] = qHTS assay to identify small molecule antagonists of the estrogen receptor beta (ER-beta) signaling pathway - cell viability counter screen (AID 1259382); conditions: ER-beta-UAS-bla HEK293T viability, CellTiter-Glo luminescence, 16 h; series mostly up to 92.4 µM; note: nearly all actives have a fitted effect of over 55% in size
In short: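 CellTiter-Glo ATP luminescence measured after the LiveBLAzer read in the same wells; ER-beta-UAS-bla HEK293T cells, 16 hr compound treatment with 1nM 17-beta-estradiol agonist at 37C, 5% CO2.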
% is set by controls: 0 for no effect and ±100 for the full control effect.

Chain of Estrogen receptor beta (Homo sapiens) (Q92731 whole entry, looked up): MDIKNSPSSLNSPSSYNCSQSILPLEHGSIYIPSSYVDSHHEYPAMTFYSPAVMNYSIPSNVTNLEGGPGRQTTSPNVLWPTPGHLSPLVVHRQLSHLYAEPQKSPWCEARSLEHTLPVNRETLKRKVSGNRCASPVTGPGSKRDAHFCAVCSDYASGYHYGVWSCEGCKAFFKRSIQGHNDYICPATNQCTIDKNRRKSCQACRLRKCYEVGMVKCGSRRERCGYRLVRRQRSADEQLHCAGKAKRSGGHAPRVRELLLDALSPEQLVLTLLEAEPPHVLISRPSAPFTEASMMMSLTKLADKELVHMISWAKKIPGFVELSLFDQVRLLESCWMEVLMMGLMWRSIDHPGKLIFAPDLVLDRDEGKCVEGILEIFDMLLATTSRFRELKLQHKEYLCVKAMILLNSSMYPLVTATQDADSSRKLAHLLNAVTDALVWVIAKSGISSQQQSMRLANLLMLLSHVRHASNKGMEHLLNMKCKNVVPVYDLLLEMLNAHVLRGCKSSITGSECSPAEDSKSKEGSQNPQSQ
Chain of Estrogen receptor (Homo sapiens) (P03372 whole entry, looked up): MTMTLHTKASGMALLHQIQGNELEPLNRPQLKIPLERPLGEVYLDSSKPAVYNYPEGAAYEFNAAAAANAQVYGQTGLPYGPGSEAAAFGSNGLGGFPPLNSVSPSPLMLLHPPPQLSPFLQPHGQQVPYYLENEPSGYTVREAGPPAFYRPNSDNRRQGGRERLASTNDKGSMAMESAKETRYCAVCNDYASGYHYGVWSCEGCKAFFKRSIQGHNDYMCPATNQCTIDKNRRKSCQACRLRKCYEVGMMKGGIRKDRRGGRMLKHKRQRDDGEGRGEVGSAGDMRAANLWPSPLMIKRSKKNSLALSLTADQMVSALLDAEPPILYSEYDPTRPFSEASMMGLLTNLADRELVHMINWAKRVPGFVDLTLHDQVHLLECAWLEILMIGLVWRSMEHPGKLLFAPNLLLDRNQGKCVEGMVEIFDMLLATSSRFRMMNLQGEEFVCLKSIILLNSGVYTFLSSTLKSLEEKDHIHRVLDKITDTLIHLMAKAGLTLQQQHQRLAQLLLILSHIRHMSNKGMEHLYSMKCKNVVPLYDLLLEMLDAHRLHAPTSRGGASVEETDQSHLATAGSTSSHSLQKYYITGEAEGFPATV

CC(CO)(CO)CO
inactive: Potency [1] | Potency [2] | Potency [3] | outcome [4] | outcome [5] | outcome [6] | Potency [7] | outcome [8] | outcome [9] | outcome [10] | outcome [11] | Potency [12] | Potency [13] | Potency [14] | outcome [15] | outcome [16] | outcome [17]

[O]=[Mo](=[O])=[O]
inactive: activity change [1] -32.5% [at 15.8 µM, stronger effect = higher value] | activity change, negative = cytotoxicity [2] 1.95% [at 15.8 µM] | cytotoxicity increase [3] -8.17% [at 15.8 µM] | activity change, negative = cytotoxicity [4] 0.14% [at 19 µM] | viability change, negative = cytotoxic [5] 3.82% [at 19 µM] | activity change, negative = inhibition [6] 3.96% [at 19 µM] | activity change, negative = inhibition [7] 3.49% [at 19 µM] | activity change, negative = cytotoxicity [8] 3.01% [at 19 µM] | viability change, negative = cytotoxic [9] 1.33% [at 19 µM] | viability change, negative = cytotoxic [10] 0.3% [at 19 µM] | activity change [11] -1.33% [at 18.9 µM] | activity change, negative = inhibition [12] -0.431% [at 19 µM] | activation [13] -1.75% [at 19 µM] | activity, negative = inhibition [14] 0.823% [at 19 µM] | activity change, negative = cytotoxicity [17] -3.58% [at 19 µM]

NCCOCCN
inactive: Potency [1] | Potency [2] | Potency [3] | outcome [4] | outcome [5] | outcome [6] | Potency [7] | outcome [8] | outcome [9] | outcome [10] | outcome [11] | Potency [12] | outcome [15] | outcome [16] | outcome [17]

Cc1cc(C)c(C(=O)O)c(C)c1
inactive: Potency [1] | Potency [2] | Potency [3] | outcome [4] | outcome [5] | outcome [6] | Potency [7] | outcome [8] | outcome [9] | outcome [11] | Potency [12] | Potency [13] | Potency [14] | outcome [15]

O=C1OCCO1
inactive: Potency [1] | Potency [2] | Potency [3] | outcome [4] | outcome [5] | outcome [6] | Potency [7] | outcome [8] | outcome [9] | outcome [10] | outcome [11] | Potency [12] | outcome [15] | outcome [16] | outcome [17]

CC(C)c1ccc(C=O)cc1
inactive: Potency [1] | Potency [2] | Potency [3] | outcome [4] | outcome [5] | outcome [6] | Potency [7] | outcome [8] | outcome [9] | Potency [12] | outcome [15] | outcome [17]

Cc1ccccc1C(N)=O
inactive: Potency [1] | Potency [2] | Potency [3] | outcome [4] | outcome [5] | outcome [6] | Potency [7] | outcome [8] | outcome [9] | outcome [10] | outcome [11] | Potency [12] | Potency [13] | Potency [14] | outcome [16] | outcome [17]

C/C(CC(C)C)=N\O
inactive: Potency [1] | Potency [2] | Potency [3] | outcome [4] | outcome [5] | outcome [6] | Potency [7] | outcome [8] | outcome [9] | outcome [10] | outcome [11] | Potency [12] | Potency [13] | Potency [14] | outcome [15] | outcome [16] | outcome [17]

OCCN1CCOCC1
inactive: Potency [1] | Potency [2] | Potency [3] | outcome [4] | outcome [5] | outcome [6] | Potency [7] | outcome [8] | outcome [9] | outcome [10] | Potency [12] | Potency [14] | outcome [15] | outcome [16]
